Test results reported in PubChem BioAssay AID493014 (National Center for Advancing Translational Sciences (NCATS), 2011).
Out of some 340,000 compounds screened, about 170 (0.05%) were called active. About 26% were inconclusive and are not listed. Only a selection was taken, and actives are over-represented in it overall. Values without a mark were called inactive. The call rests on the fitted dose curve; in most records, active means well fitted inhibition curve with a large enough effect in the signal ratio, with a control signal flat (not every such curve was filed as active); inconclusive means small, poorly fitted or top-dose-only effect, or effect the other way, or a change in a side signal; inactive means flat fitted curve, though single readings scatter; the % refers to the signal ratio.

experiment: qHTS Assay to Find Inhibitors of Chronic Active B-Cell Receptor Signaling; conditions: ABC-DLBCL IkBa-CBG/CBR reporter, luminescence ratio, 4 h; series mostly up to 46.1 µM; activity change, negative = inhibition: at the top concentration;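 further: plate controls were basal doxycycline-induced cells for no effect and cells given 10 µM MG132 for full effect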
From the text: NIH Molecular Libraries Probe Production Network [MLPCN] NIH Chemical Genomics Center [NCGC] MLPCN Grant: 1 R03 DA031086-01A1 PI Name: Dr. R. Eric Davis NCGC Assay Overview: Diffuse large B-cell lymphoma (DLBCL) is the most common category of non-Hodgkin lymphoma, with ~20,000 new cases per year in the United States. DLBCL should be regarded as a collection of different neoplasms. Microarray gene expression analysis has defined two principal types of DLBCL, named for their similarity to normal B cell stages or activation states: a germinal center B-cell (GCB) type, and an activated B-cell (ABC) type. In ABC-DLBCL, a constitutive high-level activity of the NF-kappaB family of transcription factors has been observed (1) and NF-kappaB target genes are more highly expressed in ABC primary tumors than in GCB tumors. Functional studies have shown a constitutive high-level activity of the IkappaB (inhibitor of kappa-B) kinase (IKK) complex. […] Further analysis of DLBCL primary tumors for NF-kappaB target gene expression imply that although CARD11 is required for constitutive IKK activity in all ABC-DLBCL lines, mutations in CARD11 may be the root cause of IKK activation only in lines or tumors with such mutations. In other words, CARD11 mutations may explain NF-kappaB activation in only 10% of ABC-DLBCL cases. […] This process has been termed 'chronic active BCR signaling' (CABS). The goal of this screen is to find small-molecule inhibitors of the CABS pathway found in ABC-DLBCL lines using a cell-based assay that measures IkappaBalpa stability, which has already been extensively validated in the OCI-Ly3 line (PubChem AID:445; REF: 4). […] The assay uses green (CBG68) and red (CBR) emitting beetle luciferases [Chroma-GloTM developed by Promega Corp.] where the green luciferase is fused to IkappaBalpha and the red luciferase is present in its native state. Both luciferase genes are stably present in the TMD8 human ABC DLBCL cell line, but their expression is under the control of tetracycline-inducible promoters. Following the addition of doxycycline to induce expression of the luciferases, the green luminescence in control cultures rises only slowly because the CBG fusion partner IkappaBalpha is targeted by IKK activity for rapid degradation. In contrast, green luminescence rises rapidly in the presence of proteasome inhibitors or IKK inhibitors. The rise in red luminescence of CBR is not affected by proteasome or IKK inhibitors, and serves as normalization for cell number and nonspecific effects. Compounds were screened as a concentration-titration series that ranged from 46 uM to 3 nM.
NCGC Assay Protocol Summary: Cells were seeded in 1536-well plates at 5000 cells/4uL in IMDM medium containing 0.5% FBS, w/o phenol red, 1% penicillin/streptomycin. Then, 23 nL of compounds or DMSO were delivered to each well using a pin tool. One uL 20ng/ml doxycycline was then dispensed into white solid 1536-well plates and the plates were incubated at 37C/5% C02 in a cell incubator for 4 hrs. Then 4 uL luminescent substrate mix (in-house prepared: 150 mM Tris-Cl, pH 7.6, 3 mM MgCl2, 1% Triton X-100, 5 mM DTT, 0.2 mM CoA, 0.15 mM ATP, 5 mM D-luciferin, final concentrations) was added to each well. The plate was incubated at r.t. for 10-15 min. The plates were measured on a ViewLux plate reader for green luminescence (540/20 nm filter) and red luminescence (618/8 nm filter). The green and red luminescent signals were corrected for red and green luminescence filter overlap using previously determined filter calibration constants (determined using the procedure outlined in the Promega Technical Manual; REF 4). The %Activity was determined from the ratio of corrected green/red luminescent values. MG132 were used as control. […] Red luminescent %Activity was normalized to the difference between red luminesence in basal cells (0%Activity) and zero luminescence (-100% Activity). […]

First: Cn1c(CC(=O)NNC(=O)c2ccccc2F)nc2ccccc21
Second: CCN(c1ccccc1)S(=O)(=O)c1ccc(C(=O)Nc2ccccc2OC)cc1
The “activity change, negative = inhibition” value of the first is lower: -10.5% for the first, 1.41% for the second.

Going from `CN1C(=O)[C@H]2[C@@H](/C=C/c3ccccc3)N3C(=O)CN(Cc4ccc(-c5ccccc5)cc4)C(=O)[C@@]3(C)[C@H]2C1=O` to `CCN1C(=O)[C@@H]2[C@@H](c3ccc(-c4ccccc4)cc3)N3CCCC[C@@]3(C(=O)OC)[C@@H]2C1=O`, the “activity change, negative = inhibition” value falls from 1.78% to -13.7%.

First: COc1cc(Cl)ccc1OCc1cc(C(=O)N(C)CCc2c(C)n[nH]c2C)no1
Second: COc1ccc(CNC(=O)C[C@H]2C[C@H](C(=O)N3CCOCC3)[C@@]3(C)c4[nH]c5cc(CCC(=O)N(C)C)ccc5c4CCN3C2=O)cc1OC
The “activity change, negative = inhibition” value of the first is higher: -1.42% for the first, -3.2% for the second.

First: CC1CCN(c2ccc(-c3ccc(NC(=O)c4ccco4)cc3)nn2)CC1
Second: CSCc1nnc(NC(=O)c2ccc(S(=O)(=O)N3CCCCC3C)cc2)o1 (stereo not drawn)
The “activity change, negative = inhibition” value of the first is higher: 9.68% for the first, 3.95% for the second.

First: CC(C)(C)OC(=O)C[C@@H]1C/C=C\C[C@@H](CC(=O)N[C@H](CO)Cc2ccccc2)C(=O)NCCOC1=O
Second: CN[C@H](C(=O)NC[C@H]1O[C@@H](n2cnc3c(N)ncnc32)[C@H](O)[C@@H]1O)[C@@H](C)OCc1ccccc1
The “activity change, negative = inhibition” value of the first is lower: -1.38% for the first, 6.59% for the second.

First: COc1ccc(-c2csc3ncnc(N4CCN(S(=O)(=O)c5cccc(F)c5)CC4)c23)cc1
Second: CN(c1ccccc1)S(=O)(=O)c1cc(C(=O)N2CCN(c3ncccn3)CC2)ccc1Cl
The “activity change, negative = inhibition” value of the first is lower: -14.3% for the first, 3.2% for the second.

Compared with `CC(=O)c1c(C)[nH]c(C(=O)COC(=O)c2cccs2)c1C`, `O=C(COC(=O)c1c(Cl)cccc1Cl)Nc1cccc(S(=O)(=O)NC2=NCCCCC2)c1` is lower in “activity change, negative = inhibition” value: -2.67% for the first, -10.1% for the second.

First: COc1ccc(-c2c(C#Cc3ccsc3)c3cc(-c4ccc(CN5CCOCC5)cc4)ccc3n2C)cc1
Second: COc1cc(OC)cc(-c2c(-c3cccs3)c3cc(-c4ccc(OC)cc4F)ccc3n2C)c1
The “activity change, negative = inhibition” value of the first is lower: 3.39% for the first, 4.81% for the second.

Going from `O=C(Nc1cc(S(=O)(=O)Nc2ccc(Cl)cc2)ccc1O)c1ccc(F)cc1F` to `CCN(CC)S(=O)(=O)c1ccc(N2CCN(C)CC2)c(NC(=O)Nc2ccccc2F)c1`, the “activity change, negative = inhibition” value rises from 0.136% to 4.9%.

Going from `Cc1cc(C)cc(OCC(=O)Nc2ccc(N3CCOCC3)cc2N2CCOCC2)c1` to `CCOCc1c(C(=O)N2CCN(Cc3ccc(Br)s3)CC2)oc2ccccc12`, the “activity change, negative = inhibition” value rises from -5.71% to -2.34%.

Compared with `C=CC[C@H](CC(=O)NCCO)C(=O)N[C@@H](COC(=O)[C@@H](CC=C)Cc1ccc(F)cc1)Cc1c[nH]c2ccccc12`, `COc1cc(C(=O)NCc2ccncc2)cc(Br)c1OCc1ccccc1` is higher in “activity change, negative = inhibition” value: -0.684% for the first, 5.05% for the second.

For `CCCN(CC(=O)NC(=O)NC1CCCCC1)CC(=O)Nc1cc(Cl)ccc1Cl`, the “activity change, negative = inhibition” value was 0.641%.
